High-throughput results (PubChem)
HP1b binding inh: HP1-beta chromodomain-methylated histone interaction inhibition | AlphaScreen HP1-beta / biotin-H3K9me3 peptide binding | AID 540317 | Potency, µM (series often up to 114 µM), without a hit: top-dose activity change, negative = inhibition, actives largely listed as inhibitors | actives 0.56% (n = 390,000) | P83916; note: nearly all actives have a fitted effect of over 70% in size
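AlphaScreen: HP1-beta (50 nM) preformed 30 min with biotin-H3(1-18)K9me3 peptide (50 nM) in PBS pH 7.4, 0.01% Tween-20. Compound added for 30 min at RT, then streptavidin donor/nickel chelate acceptor beads (10 ug/mL) for 30 min.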
L3MBTL1 inh: inhibitors of human L3MBTL1; Q9Y468; Potency, µM (doses to about 57.1 µM), inactives show at the highest dose activity, negative = inhibition, most hits filed as inhibitors; actives 0.66% (n = 230,000); AlphaScreen L3MBTL1–H3K9me1 peptide binding; note: % is set by controls: 0 for no effect and ±100 for the full control effect; nearly all actives have a fitted effect of over 60% in size
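AlphaScreen assay: L3MBTL1 (50 nM final) was preincubated 30 min at room temperature with biotinylated H3(1-15)K9me1 peptide (75 nM final), then 30 min with library compounds; streptavidin donor and nickel chelate acceptor beads (10 ug/mL final) added, 30 min dark.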
BAZ2B inh: BAZ2B (human) inhibition; Q9UIF8; AlphaScreen BAZ2B-H3K14Ac peptide displacement; Potency, µM (titrated, usually from 114 µM), without a hit: at the top dose activity change, negative = inhibition, usual class: inhibitors; actives 4.4% (n = 360,000); AID 504333; note: % is set by controls: 0 for no effect and ±100 for the full control effect; nearly all actives have a fitted effect of over 60% in size
Target sequence (Q9UIF8 whole entry, looked up): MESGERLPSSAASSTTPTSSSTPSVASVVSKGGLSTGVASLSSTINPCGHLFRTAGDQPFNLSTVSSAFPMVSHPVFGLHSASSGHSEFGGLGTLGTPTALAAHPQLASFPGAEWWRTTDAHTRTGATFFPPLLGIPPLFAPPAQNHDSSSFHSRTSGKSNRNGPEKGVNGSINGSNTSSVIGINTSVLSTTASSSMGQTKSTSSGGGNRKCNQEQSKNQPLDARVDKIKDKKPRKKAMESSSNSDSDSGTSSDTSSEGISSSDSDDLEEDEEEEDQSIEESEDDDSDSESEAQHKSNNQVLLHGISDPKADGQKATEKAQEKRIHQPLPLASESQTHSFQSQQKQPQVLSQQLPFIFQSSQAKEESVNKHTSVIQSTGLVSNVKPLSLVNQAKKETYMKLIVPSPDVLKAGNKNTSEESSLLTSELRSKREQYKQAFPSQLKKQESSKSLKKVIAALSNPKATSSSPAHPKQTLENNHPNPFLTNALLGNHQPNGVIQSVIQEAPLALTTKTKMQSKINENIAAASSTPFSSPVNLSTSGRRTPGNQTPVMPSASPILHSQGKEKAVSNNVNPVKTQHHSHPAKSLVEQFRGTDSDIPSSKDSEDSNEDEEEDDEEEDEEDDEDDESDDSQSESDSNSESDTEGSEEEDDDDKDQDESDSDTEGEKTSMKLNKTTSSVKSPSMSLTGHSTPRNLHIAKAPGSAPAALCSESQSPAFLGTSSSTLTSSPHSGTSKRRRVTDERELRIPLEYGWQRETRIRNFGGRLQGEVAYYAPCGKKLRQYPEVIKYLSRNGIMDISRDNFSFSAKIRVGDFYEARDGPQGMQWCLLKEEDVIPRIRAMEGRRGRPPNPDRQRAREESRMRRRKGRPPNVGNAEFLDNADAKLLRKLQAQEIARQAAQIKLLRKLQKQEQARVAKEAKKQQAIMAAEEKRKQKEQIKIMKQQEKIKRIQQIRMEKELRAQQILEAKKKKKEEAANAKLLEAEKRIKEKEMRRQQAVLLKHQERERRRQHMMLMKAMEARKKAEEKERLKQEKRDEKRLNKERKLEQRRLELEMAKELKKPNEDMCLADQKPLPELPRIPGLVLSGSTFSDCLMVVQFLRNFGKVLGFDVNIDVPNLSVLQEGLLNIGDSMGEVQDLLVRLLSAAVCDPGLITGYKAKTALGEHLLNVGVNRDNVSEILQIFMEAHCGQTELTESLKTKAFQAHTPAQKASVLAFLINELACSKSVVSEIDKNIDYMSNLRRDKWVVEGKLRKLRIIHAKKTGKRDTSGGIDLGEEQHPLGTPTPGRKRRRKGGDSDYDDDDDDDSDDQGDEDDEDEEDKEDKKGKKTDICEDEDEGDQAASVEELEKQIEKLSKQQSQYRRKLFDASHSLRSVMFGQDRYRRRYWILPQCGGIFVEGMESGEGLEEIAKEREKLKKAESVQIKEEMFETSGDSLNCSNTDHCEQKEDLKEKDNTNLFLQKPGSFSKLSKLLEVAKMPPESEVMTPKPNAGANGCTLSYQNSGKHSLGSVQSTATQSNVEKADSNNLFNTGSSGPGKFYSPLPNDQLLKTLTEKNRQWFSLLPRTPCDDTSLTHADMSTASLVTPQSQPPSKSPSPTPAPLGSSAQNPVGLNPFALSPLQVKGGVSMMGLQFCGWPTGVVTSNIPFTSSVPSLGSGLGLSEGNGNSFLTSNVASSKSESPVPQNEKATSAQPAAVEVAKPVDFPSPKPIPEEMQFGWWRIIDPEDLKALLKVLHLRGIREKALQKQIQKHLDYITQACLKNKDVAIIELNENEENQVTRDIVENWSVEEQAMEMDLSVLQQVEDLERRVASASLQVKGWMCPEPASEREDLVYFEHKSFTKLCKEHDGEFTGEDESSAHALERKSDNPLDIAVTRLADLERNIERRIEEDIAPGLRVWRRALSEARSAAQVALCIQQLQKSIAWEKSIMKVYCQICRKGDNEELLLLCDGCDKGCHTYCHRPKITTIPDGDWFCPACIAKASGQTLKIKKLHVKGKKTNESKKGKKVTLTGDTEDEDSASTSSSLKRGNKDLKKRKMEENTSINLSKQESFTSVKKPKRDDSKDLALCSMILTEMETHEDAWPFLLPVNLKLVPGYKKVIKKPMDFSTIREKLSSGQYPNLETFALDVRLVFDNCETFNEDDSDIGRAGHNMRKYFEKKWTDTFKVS
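Inhibition is scored as reduced AlphaScreen emission. The BAZ2B/b-H3(5-23)K14Ac complex (50 nM each) in PBS pH 7.4, 0.01% Tween-20 meets compound (up to 110 uM) for 30 min at RT before bead addition.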
Sfp PPTase inh: blocks B. subtilis Sfp PPTase activity; Q9F4F7; Biochemical Sfp PPTase activity, qHTS; Potency, µM, for inactives: largest response in the series, negative = inhibition, hits mostly inhibitors; actives 3.5% (n = 310,000); AID 1490;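 note: the enzyme is Sfp with the accession as filed and its product quenches rhodamine fluorescence; 0% = enzyme reaction without inhibitor and -100% = no enzyme wells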
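Step 1, compound plus 15 nM Sfp-PPTase, 15 min, room temperature. Step 2, add rhodamine-CoA (5 uM) and BHQ-2-YbbR (12.5 uM). Step 3, read 525/598 nm fluorescence at 0 and 30 min.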
G9a block: inhibitors of human histone lysine methyltransferase G9a | G9a H3K9 monomethylation, AlphaScreen, 2 h | Potency, µM (series often up to 102 µM), without a hit: top-dose activity, negative = inhibition, most hits filed as inhibitors | actives 8.8% (n = 350,000) | AID 504332; note: % is set by controls: 0 for no effect and ±100 for the full control effect; nearly all actives have a fitted effect of over 75% in size
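Step 1: enzyme (final 20 nM) with compound, 15 min RT. Step 2: substrate peptide 500 nM and SAM 20 uM, 2 h RT. Step 3: anti-H3K9me1 antibody and AlphaScreen beads, 10 min, then plate read.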
JMJD2A Tudor inh: inhibitors of human JMJD2A Tudor domain; O75164; AlphaScreen JMJD2A-Tudor / H3K4me3 peptide binding; Potency, µM (titrated, usually from 114 µM), for inactives: at the top dose activity change, negative = inhibition, actives largely listed as inhibitors; actives 4.4% (n = 390,000); AID 504339; note: % is set by controls: 0 for no effect and ±100 for the full control effect; nearly all actives have a fitted effect of over 50% in size
The depositor's hits bear a star; ? = inconclusive; nt = no result shown; ! = a repeat was not active; [ ] = another dose, or the depositor's remark. The list is not random: actives were taken first. Their share in the collection is about 12%. Calls come from the whole dose curve; as a rule, active = well fitted curve in the direction sought with a large enough effect; inconclusive = small, poorly fitted or top-dose-only effect, or another doubt; inactive = no such curve, though single readings can be large; an effect the other way counts as inactive or inconclusive. Potency is the fitted concentration of half-maximal effect.

SMILES | HP1b binding inh | L3MBTL1 inh | BAZ2B inh | Sfp PPTase inh | G9a block | JMJD2A Tudor inh
O=C(Nc1cccnc1)c1cc(-c2cccc(Cl)c2)on1 | 3% | nt | 4% | 4% | 10% | 25µM*!
Brc1cccc(-c2cnc3n2CCCCC3)c1 | -16% | nt | -10% | -17% | 45µM* | ?
Cc1nc(=S)c2ccccc2[nH]1 | 64% | nt | 3% | -22% | ? | -13%
CCOC(=O)CSC1=C(C#N)C(c2ccc(Cl)cc2)CC(=O)N1 (stereo unspecified) | 26% | nt | 2% | -2% | 79µM* | -17%
COc1cc(C(=S)N2CCOCC2)ccc1OS(=O)(=O)c1ccc(Cl)cc1 | 32% | -5% | -22% | -5% | 35µM* | -14%
S=C(NCc1ccncc1)Nc1ccc(Br)cc1Cl | 48% | nt | -8% | 0% | ? | -14%
O=C(O)C1Nc2c(C(=O)N3CCOCC3)cccc2C2C=CCC12 (stereo unspecified) | 40µM* | 3.5µM* | 20µM* | 7.1µM* | 8.9µM* | 11µM*
CCOC(=O)c1ccc(NC(=O)c2ccc3c(c2)C(=O)N(Cc2cccnc2)C3=O)cc1 | 30% | nt | -23% | -1% | 32% | -9%
COc1cc2ncc(C(=O)c3ccccc3)c(N3CCN(Cc4ccccc4)CC3)c2cc1OC | ? | -17% | ? | -16% | 35µM* | 22µM*
NC(=O)c1c(NC(=O)CSc2nnc(-c3ccco3)n2-c2ccccc2)sc2c1CCC2 | ? | 10µM* | 50µM* | ? | ? | ?
O=C1c2cccc(O)c2C(=O)c2c(O)cc(CO)cc21 | 20% | nt | nt | -7% | nt | -19%
CCCOc1ccc(CNC(=O)C(NS(=O)(=O)c2cccs2)C(C)C)cc1 (stereo unspecified) | 26% | nt | -32% | nt | 0%[12.7 µM] | -2%
CC(C)(C)C(=O)Nc1nc2c(s1)CN(Cc1ccccc1)CC2 | 5% | -7% | -33% | -27% | 18µM* | -17%[11.4 µM]
CCOC(=O)c1cc(NC(=O)c2ccc(F)cc2)c(=O)n2c1oc1ccc(Cl)cc12 | 56% | nt | 37% | nt | 46%[59 µM] | -3%
Cc1ccc(-n2cccc2/C=C2\C(=N)N3N=C(c4ccco4)SC3=NC2=O)cc1 | -3% | ? | 35µM* | -28% | 10µM* | ?
O=C(CSc1nc2ccc(NC(=O)c3ccccc3C(=O)O)cc2s1)Nc1c(Cl)cccc1Cl | -6% | nt | ? | -4% | 71µM* | -26%
COc1cccc(NC(=O)c2csc3c2CCCCC3)c1 | 56% | nt | 1% | nt | 10%[59 µM] | 4%
Cc1cc(NC(=O)CCC(=O)N(c2ccccc2)C(C(=O)NC2CCCC2)c2ccc(F)cc2)no1 (stereo unspecified) | 13% | nt | 4% | 12% | 25%[59 µM] | -3%
CC(=O)C1=C(c2ccc(Br)cc2)C(=O)c2ccccc2C1=O | 25µM* | -11% | 25µM* | -15% | 35µM* | 22µM*
O=c1[nH]c2ccc(NCc3ccc(-c4ccccc4F)o3)cc2[nH]1 | 28% | nt | -10% | nt | -25%[59 µM] | -16%
O=S(=O)(NCCCNS(=O)(=O)c1c(F)cccc1F)c1ccc2c(c1)OCCO2 | 25% | 6% | 2% | nt | 14%[2.33 µM] | -3%
Cc1ccc(NS(=O)(=O)c2ccc3c(c2)CCC(=O)N3)cc1F | nt | nt | nt | nt | nt | -26%
CC(=O)Nc1ccn(C2OC(C(COC(C)=O)NC(=O)C(CCCCNC(=O)OCc3ccccc3)NC(=O)OC(C)(C)C)C(OC(C)=O)C2OC(C)=O)c(=O)n1 (stereo unspecified) | 25% | nt | nt | -3% | nt | -12%
O=[N+]([O-])c1cccc(/C=N/n2cnnc2)c1O | 48% | -2% | -7% | -18% | 15%[59 µM] | -16%
O=C(O)c1ccccc1N/N=C/c1cc(Br)cc(Br)c1O | -24% | -2% | 45µM* | -13% | nt | ?
COn1c(=O)c(-c2ccc(C)cc2)[n+]([O-])c2ccccc21 | 16% | nt | 1% | -4% | ? | -13%
CCN1CCN(C(=O)Nc2ccccc2OC)CC1 | ? | 40µM* | 28µM* | ? | 2.2µM* | 2.2µM*
Nc1cccc2[nH]c(C(F)(F)F)nc12 | ? | ? | 56µM* | 4% | 28µM* | ?
